# In the library only some 7.5% were active in any assay of this set; here they are far more common.
# ELG1 repair inh: inhibitors of ELG1-dependent DNA repair in HEK293T cells; Potency, µM (titrated, usually from 46.1 µM), most hits filed as inhibitors; HEK293T ELG1-luciferase reporter, luminescence, 16 h; DNA damage induced by 5-fluorouridine; AID 504467; 330,000 compounds, 2.3% hits; note: nearly all actives have a fitted effect of over 55% in size
#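 Quantitative HTS, concentration-response format. 2,000 cells/well co-treated with 5-fluorouridine and compound, 16 hr in 5% CO2 at 37 °C; ONE-Glo luminescence read after 30 min.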
# Gal4-VP16 FLuc: Gal4-VP16 reporter inhibition counter-screen; Drosophila S2 Gal4-VP16 UAS-luciferase, luminescence, 20 h; Potency, µM (titrated, usually from 53.6 µM), most hits filed as inhibitors; 310,000 compounds, 3.5% hits;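 note: Gal4-VP16 expression switched on by copper sulfate through the metallothionein promoter; nearly all actives have a fitted effect of over 50% in size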
# RORg inh: inhibitors of mouse ROR gamma transcriptional activity. P51450. Drosophila S2 Gal4-RORgamma UAS-luciferase reporter, 20 h. Potency, µM (top dose mostly 53.6 µM), most hits filed as inhibitors. 310,000 compounds, 5.4% hits; note: nearly all actives have a fitted effect of over 60% in size
#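 Schneider cells (Drosophila), stable Gal4 DBD–ROR gamma + UAS-luc; 1 hr cmpd preincubation; Cu2+ induction 700 uM final; 20 hr ambient; luminescence.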
# TSHR antag: antagonists of human thyroid stimulating hormone receptor | activity change, negative = inhibition, % at 11.5 µM | 330,000 compounds, 0.2% hits | AID 504810 | TSHR-expressing cells, TSH-stimulated cAMP HTRF, 2 h; active compounds read low;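 active = activity change below a set negative limit, meaning inhibition stronger than a set level, cut at about -70% in these data; inconclusive = activity change between two set negative limits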
# Target sequence (P16473 whole entry, looked up): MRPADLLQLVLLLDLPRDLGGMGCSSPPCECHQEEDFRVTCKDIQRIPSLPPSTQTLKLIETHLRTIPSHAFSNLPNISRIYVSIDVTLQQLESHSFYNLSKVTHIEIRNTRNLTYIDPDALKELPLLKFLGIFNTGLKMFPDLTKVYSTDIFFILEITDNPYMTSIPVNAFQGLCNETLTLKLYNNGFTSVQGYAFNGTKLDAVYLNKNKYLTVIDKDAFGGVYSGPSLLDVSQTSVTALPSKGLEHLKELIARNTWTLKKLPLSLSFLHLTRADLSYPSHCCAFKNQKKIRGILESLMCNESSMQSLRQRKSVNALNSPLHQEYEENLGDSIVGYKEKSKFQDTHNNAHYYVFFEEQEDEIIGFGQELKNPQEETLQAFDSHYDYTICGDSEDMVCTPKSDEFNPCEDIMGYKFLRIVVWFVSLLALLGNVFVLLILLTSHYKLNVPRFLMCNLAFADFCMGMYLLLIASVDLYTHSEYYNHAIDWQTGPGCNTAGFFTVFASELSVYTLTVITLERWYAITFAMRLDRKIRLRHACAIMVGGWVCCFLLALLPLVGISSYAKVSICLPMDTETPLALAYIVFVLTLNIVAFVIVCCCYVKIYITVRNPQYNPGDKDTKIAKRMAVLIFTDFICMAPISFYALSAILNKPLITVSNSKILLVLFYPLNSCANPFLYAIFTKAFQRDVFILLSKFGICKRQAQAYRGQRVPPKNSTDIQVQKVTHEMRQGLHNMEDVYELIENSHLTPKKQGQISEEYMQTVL
#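 Read-out is FRET at 665 nm (cryptate excitation 337 nm) from a cryptate-tagged anti-cAMP antibody, competed by cell cAMP against cAMP-d2. Compounds are tested on freshly harvested TSHR cells challenged with 4nM TSH (EC80) for 2 hours at 37 deg C.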
# B2AR arrestin: agonists driving beta-arrestin recruitment to human beta2-adrenergic receptor. beta-arrestin recruitment to beta2AR, cell-based reporter. Potency, µM (series often up to 46.1 µM), hits mostly activators. 330,000 compounds, 0.02% hits; note: nearly all actives have a fitted effect of over 65% in size
# Hits are given with their value; i = inactive; ? = inconclusive; nt = not tested or not shown; [ ] = dose if it differs, or a comment. Unless noted, calls come from the whole dose curve; as a rule, active = well fitted curve in the direction sought with a large enough effect; inconclusive = small, poorly fitted or top-dose-only effect, or another doubt; inactive = no such curve, though single readings can be large; an effect the other way counts as inactive or inconclusive.
SMILES,ELG1 repair inh,Gal4-VP16 FLuc,RORg inh,TSHR antag,B2AR arrestin
CCc1ccc(-n2c(Cc3ccccc3)n[nH]c2=S)cc1,i,?,2µM,i,i
Cc1ccc(Nc2cc(C)nn2-c2nc(C)cc(=O)[nH]2)cc1,?,0.63µM,0.18µM,i,i
CCOC(=O)c1nc(Nc2cccc(C)c2)c2ccccc2n1,16.4µM,i,?,i,i
CCOC(=O)c1c(C)[nH]c(N=Nc2cccc(C)c2)c1C,?,i,i,i,i
Brc1ccc(CNCc2cccs2)cc1,i,i,i,i,i
Cc1csc(CN(C)C(=O)C2CCC(=O)N(CCN(C)C)C2)n1 (centres undefined),i,i,i,i,i
COc1ccccc1NC(=O)Cn1nnc2sc3c(c2c1=O)CC(C)(C)OC3,21µM,i,i,i,i
Cc1ccc2c(c1)N(CC(=O)OC(CC(C)C)C(=O)NC1CCCC1)C(=O)CO2 (centres undefined),20.6µM,i,i,i,i
Cc1ccccc1NC(=S)NCc1ccc(Cl)cc1,i,3.98µM,2.82µM,i,i
CN(C1CCCCC1)S(=O)(=O)c1ccc(NC(=O)c2ccc(Br)o2)cc1,?,i[0.365 µM],i,i,i
Cc1cccc(NC(=O)c2nc[nH]c2C(=O)N[C@@H](C)c2ccccc2)c1,?,nt,nt,i,i
Cc1cc(C)cc(NC(=S)Nc2cccc3ccccc23)c1,?,i,i,i,i
CCN1CCN(C(c2cccs2)C(C)NC(=S)Nc2cc(C)ccc2C)CC1 (centres undefined),i,i,?,i,i
C(=N\N1CCN(Cc2cccc3ccccc23)CC1)/c1cccnc1,i,i,i,-82,i
CCc1c(C)nc2ncnn2c1NCCc1ccc(OC)cc1,?,17.8µM,i,i,i
COc1ccccc1N1CCN(c2ccnc3cc(Cl)ccc23)CC1,?,i,i,i,i
Cc1ccc(C2(C)NC(=O)N(CC(=O)Nc3ccc(S(=O)(=O)Nc4nccs4)cc3)C2=O)cc1 (centres undefined),i,nt,nt,i,i
C=C(C)COc1ccc(-c2[nH]ncc2-c2ccccc2OC)c(O)c1,?,12.6µM,8.91µM,i,i
C=CCC1(c2ccccc2)Oc2ccc(C)cc2-c2nc3cc(Cl)c(Cl)cc3nc21 (centres undefined),nt,i[10 µM],i[10 µM],nt,nt
COc1ccc(N2CCOCC2)c(NC(=O)c2ccc(Br)o2)c1,16.4µM,i,i,i,i
Nc1nonc1N/N=C\c1ccccc1,?,i,i,i,i
COc1ccc(NC(=O)CSCC(=O)Oc2c(OC)cccc2OC)cc1,i,nt,nt,i,i
CCOc1ccc(-c2cc(C(=O)N3CCN(c4ccccn4)CC3)c3ccccc3n2)cc1,?,i,i,i,i
C=C(C)C(O)/C=C/c1ccc(C(F)(F)F)cc1 (centres undefined),nt,i,i,nt,nt
CN(C)c1ccc(C(C(=O)NCC2CCCO2)N(Cc2ccco2)C(=O)c2snc(C(N)=O)c2N)cc1 (centres undefined),?,i,i,i,i
SMILES,ELG1 repair inh,Gal4-VP16 FLuc,RORg inh,TSHR antag,B2AR arrestin
Cc1cccc(NC(=O)CSc2nc3c([nH]c4ccccc43)c(=O)n2C)c1,i,?,12.6µM,i,i
COc1cc2cc(/C=C/C(=O)c3ccco3)c(Cl)nc2cc1OC,i,7.94µM,?,i,i
Cc1ccc(C)c(N2CCN(C(=O)CN3C(=S)NC(C)(C)CC3C)CC2)c1 (centres undefined),?,?,7.9µM,i,i
COc1ccc(OC2C=CC(c3ccccc3)OC2CO)c(C(C)(C)C)c1 (centres undefined),nt,i[10 µM],i[10 µM],nt,nt
CC(C)(C)c1ccc(/C=N/NC(=O)CN2CCS(=O)(=O)CC2)cc1,i,i,i,i,i
COc1ccc(-c2cc(C(F)(F)F)nc(N)n2)cc1,i,i,i,i,i
CCOC(=O)c1c(C)[nH]c(N=Nc2cccc(OC)c2)c1C,?,i,3.98µM,i,i
N#C/C(=C\c1ccc(-c2cc(Cl)ccc2Cl)o1)C(=O)Nc1cccc2ncccc12,nt,nt,nt,i,nt
O=C(COc1cccc2ccccc12)NCc1cccnc1,i,i,i,i,i
CC1CCCCN1C(=S)NC(=O)c1ccco1 (centres undefined),?,nt,nt,i,i
COc1ccc(COC(=O)C2CCN(S(=O)(=O)c3ccc(C)cc3)CC2)cc1,i,nt,nt,i,i
CCCCNC(=O)C(c1ccc(OCC(=O)OC)c(C(=O)OC)c1)N(CCC1=CCCCC1)C(=O)CCCCCN1C(=O)NC(c2ccc(-c3ccccc3)cc2)C(C(=O)OCc2ccccc2)=C1C (centres undefined),nt,i,i,nt,nt
CN(Cc1cc(Br)cc(Br)c1N)C1CCCCC1,nt,i,?,nt,nt
Cc1ccc(S(=O)(=O)N(C)C)cc1NC(=S)N1CCN(Cc2ccc3c(c2)OCO3)CC1,8.2µM,i,i,i,i
Cc1cc(C)c(S(=O)(=O)/N=C2\C=C(NS(=O)(=O)c3ccccc3)C(=O)c3ccccc32)c(C)c1,i,i,i,i,i
CCN(CC)CCNc1cc(C)nc2c1C(=O)C(=O)C=C2N1CCCCC1,i,i,5.01µM,i,i
O=C(CSc1nnnn1C1CCCCC1)N1CCN(C(=O)c2ccco2)CC1,?,7.94µM,3.16µM,?,i
Cc1ccccc1CN(C)C(=O)COC(=O)c1ccc2[nH]c(C)c(C)c2c1,25.9µM,nt,nt,i,i
O=C(/C=C/c1ccc(NC(=O)c2ccccc2-c2ccccc2C(=O)O)cc1)c1ccccc1,i,?,11µM,i,i
CCNC(=S)NNC(=S)NCc1ccccc1,i,?,7.1µM,i,i
O=C(CS(=O)(=O)c1ccc(Cl)cc1)Nc1nnc(-c2cccs2)o1,i,?,14.1µM,i,i
S=C(Nc1ccc(Cl)cc1)NC1CC2CCC(C1)N2Cc1ccccc1 (centres undefined),i,?,3.98µM,i,i
O=C(NCCc1ccccc1)C(c1cccs1)N(C(=O)CCl)c1ccc(Cl)cc1 (centres undefined),18.4µM,?,?,i,i
COc1ccc(C(=O)CC(=O)C(=O)Nc2cccc([N+](=O)[O-])c2C)cc1,i,?,10µM,i,i
COc1cc(/C=N/n2c(-c3ccccc3)n[nH]c2=S)cc(OC)c1OC,4.11µM,i,i,i,i
SMILES,ELG1 repair inh,Gal4-VP16 FLuc,RORg inh,TSHR antag,B2AR arrestin
C=CCN(CC=C)S(=O)(=O)c1ccc(NC(=S)NC(=O)c2ccco2)cc1,?,?,i,i,i
CCC1Cc2cc(O)ccc2C2=C1c1ccc(O)cc1CC2CC (centres undefined),nt,12.6µM,?,nt,nt
C/C(CCc1ccc2c(c1)OCO2)=N\NC(=O)c1ccc(C)cc1C,?,i,i,i,i
Cc1cccc(/C(N)=N/OC(=O)Cc2cccc3ccccc23)c1,i,i,i,i,i
O=C(NC1CCOc2ccccc21)c1ccccn1 (centres undefined),i,i,i,-92,i
COc1cc(NC(=O)C2CCC(CNc3c(N4CCC(C)CC4)c(=O)c3=O)CC2)cc(OC)c1 (centres undefined),?,i,i,i,i
CC(C)(C)CNc1nc(C#N)nc(Nc2ccccc2)n1,nt,i,nt,nt,nt
CC(C)(C)C(=O)Nc1nnc(-c2ccncc2)o1,i,18µM,11µM,i,i
O=C(NC(=S)NNC(=O)c1ccco1)c1ccc(Br)cc1,i,?,12.6µM,i,i
COc1ccc(C(=O)n2cc(C(=O)c3cc(C)ccc3O)cn2)cc1OC,23.1µM,?,i,i,i

# Screens (PubChem BioAssay)
